# Experimental data: the supplement of paper PMC3334620
# In all, about 33,000 sequences were measured (“E-score (-0.5 to 0.5)”: median about -0.017, highest 2% from about 0.3 on). Many of the other results were omitted from the sample, so the highest values are more common in it than they were.
# Target: T1, Sut1 (UniProt P53032)
# T1 sequence: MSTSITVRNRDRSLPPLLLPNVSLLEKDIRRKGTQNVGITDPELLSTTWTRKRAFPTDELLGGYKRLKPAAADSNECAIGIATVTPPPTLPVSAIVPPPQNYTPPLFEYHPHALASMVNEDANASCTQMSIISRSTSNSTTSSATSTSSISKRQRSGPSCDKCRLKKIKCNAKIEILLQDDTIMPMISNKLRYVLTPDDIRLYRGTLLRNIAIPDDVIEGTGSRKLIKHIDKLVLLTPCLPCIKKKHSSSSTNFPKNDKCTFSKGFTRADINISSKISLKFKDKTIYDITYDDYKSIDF
# Experiment: PBM E-score (8-mer binding enrichment) (E-score (-0.5 to 0.5)); higher = stronger / more preferred TF binding
# Conditions: protein concentration: 200 nM; construct: GST-full length
# Method: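 Universal 'all 10-mer' protein binding microarrays (Agilent AMADID 015681) probed with GST-tagged S. cerevisiae TFs (full-length or DBD) made by in vitro transcription/translation (PURExpress), about 100-200 nM. Bound TF was detected with fluorescent anti-GST. Each ungapped 8-mer (which stands for itself and its reverse complement) is scored by the PBM enrichment score (E-score), a modified Wilcoxon-Mann-Whitney statistic from -0.5 to +0.5, computed with the Universal PBM Analysis Suite. Scale: above 0.35 generally sequence-specific binding.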
row,Sequence,PBM E-score
1,CTATAAAA,0.183
2,TTCCGAAA,0.291
3,ATTTGCAG,0.0722
4,GGTCCGAC,0.24
5,ATCCGCAC,-0.0365
6,CGGTCCGA,0.264
7,GCATACAA,0.0888
8,ATCAAACG,0.132
9,GTGATTCA,-0.119
10,CATACGGA,0.303
11,CATTCGGA,0.392
12,CACCGGAC,0.409
13,CAAATCGG,0.0756
14,ACCCCCGA,-0.118
15,AAATTCCC,-0.245
16,ACCGGTAA,-0.0335
17,GTTTCGTA,0.0481
18,ACTTTGCG,0.0957
19,AGGCAGGC,-0.208
20,GTAATTTA,0.221
21,CGGCTTTA,0.0621
22,CTCCGAGA,0.459
23,GTAGGAGA,-0.0911
24,CGTCTCGA,-0.113
25,ATCTCCGA,0.477

row,Sequence,PBM E-score
1,GTAATTAA,0.161
2,AAGGTTGA,0.0981
3,CCAAGGGG,-0.143
4,CACTTTGC,0.0519
5,GAAAAATA,0.306
6,TATACGGA,0.312
7,CTAATTTA,0.175
8,CAGGCCTA,-0.108
9,GGCCCTCA,-0.279
10,CTTGTATA,0.166
11,CAAGCGGC,-0.0127
12,GACTCCTC,0.0705
13,GATCGGAC,0.367
14,AAGTTGTA,0.0914
15,CCCCCGGG,-0.174
16,ATTTCGGC,0.0959
17,CTGTCCGA,0.192
18,ATTTATCA,0.229
19,ATTACTGA,0.037
20,CCCCGAAA,0.301
21,ACGGAATC,0.252
22,CGCGCCTC,0.0917
23,CCGGAATA,0.294
24,CTAGGCCA,-0.145
25,CATGTCCG,0.382

row,Sequence,PBM E-score
1,ATCGGTAG,0.0989
2,CTCCGCCC,0.217
3,GTTATAAC,-0.0927
4,GGGAGTGA,-0.0284
5,ATCATTAG,0.0427
6,AAGAGTCG,0.00242
7,AGTTTTTG,0.28
8,GATTCCCA,-0.188
9,AAAAGGCA,0.114
10,AGTCCTGC,-0.19
11,ATCCGTTA,0.275
12,AACCAGCT,-0.0518
13,CAAGCAAC,-0.124
14,AATTATTA,0.305
15,GTATAAGA,0.103
16,CTATACTA,0.21
17,ACCGGAAT,0.204
18,AACCGGAC,0.345
19,CGGAGATC,0.445
20,AAGATGGC,-0.0118
21,AAGAAATG,0.144
22,CTGCGGAC,0.165
23,GGCAATTA,0.0911
24,AAGCATAC,0.164
25,GGCCGGAA,0.0761

row,Sequence,PBM E-score
1,GGCGATGA,-0.143
2,AACCGGAA,0.229
3,CTAAATAG,0.0251
4,CCACTCCA,-0.174
5,GCCGAGCA,-0.305
6,AACTTATA,0.31
7,GCCGTGTA,-0.196
8,AGTCCGAC,0.477
9,GCCGGAGA,0.316
10,TATGAGGA,-0.0297
11,TCCGTTAA,0.326
12,AGGCGACC,-0.207
13,GCCCGGTA,-0.187
14,GAGTTATA,0.2
15,AATCCGGT,0.258
16,ATACAAAA,0.288
17,GTTCCAGA,-0.0427
18,CTGCTTGA,-0.153
19,GAATATAA,0.153
20,AGTGATTA,0.0842
21,CTTGGAGA,-0.00672
22,TAGTTATA,0.318
23,TGGAGCAA,-0.0175
24,AAGGCTAA,0.0404
25,CGTAATTC,0.0414

row,Sequence,PBM E-score
1,ATTCTACC,0.0903
2,GGGACTGA,-0.185
3,CACTAATA,0.213
4,AATTCCCT,-0.0468
5,CTTATATC,0.222
6,CATGAGAA,0.0161
7,ATGTTGGC,-0.0785
8,ATTCCAAG,0.0681
9,CAACGGTC,-0.0872
10,CCCTCAAA,-0.0431
11,CTGAAGAC,-0.0142
12,AGGAGTCC,0.202
13,TGTCCGAA,0.428
14,CAGTATAG,0.0135
15,CTTTTCTC,0.107
16,CCTGTCAA,-0.085
17,CCCAACGC,-0.103
18,GGGCGTGA,-0.182
19,CGATACTA,0.193
20,TAAGCATA,0.122
21,ACACCGGA,0.343
22,AATGTCCA,0.0363
23,TGGATAAA,0.263
24,CGAGGGTC,-0.194
25,TCATCGGA,0.395

row,Sequence,PBM E-score
1,ATTCCGCC,0.214
2,GTAGACAA,0.157
3,CAATGCTC,-0.0941
4,AGCCGGTG,0.00841
5,CCGAAAAG,0.178
6,AACACCGC,-0.0108
7,GAATTTTA,0.251
8,CTATTGGC,-0.227
9,AATTTAAG,0.218
10,AGCCTACG,-0.109
11,CAGCCTGA,-0.275
12,CGTCTTGA,0.0919
13,CATCTGAC,-0.163
14,AAACTATT,0.24
15,CGATTCCG,0.314
16,GGATAAAA,0.252
17,AGCGTCCC,-0.168
18,ATACTCCG,0.487
19,AACAAATA,0.201
20,CTAAACTC,0.225
21,TAAAATTA,0.34
22,CTTTTACC,0.149
23,AAATATGC,0.054
24,GCACCTTA,-0.00495
25,GCCGTCCA,0.00979

row,Sequence,PBM E-score
1,CAAAGTAC,0.0285
2,AGTATAAA,0.302
3,AATTCCGG,0.337
4,ATATACTA,0.305
5,CGAGGTCA,-0.0467
6,GAGGTGGA,-0.151
7,CCTCGGAC,0.412
8,AACTCGGT,0.0362
9,CGACTCCA,-0.132
10,ATCGGCGC,-0.0591
11,TACTTATA,0.151
12,TCAAAGGA,-0.0285
13,GATCCGGA,0.324
14,CGTACTAC,0.0559
15,CTCCGACA,0.375
16,GTCCAAAC,-0.0427
17,CTCGCCCC,-0.298
18,CGGTTTTC,0.176
19,CCGGAGGC,0.156
20,GTCGGAAA,0.355
21,AGTATATA,0.395
22,ACCGACAA,0.0505
23,ACTTGGGG,-0.203
24,TAGCGTCA,-0.116
